# Test results: the OligoGym collection
# Target: SLMAP
# Test: pooled miR-30 sensor sort-seq; sequence = guide strand
# Conditions: shRNA
# Also: reference of the scale not given here.
row,Sequence,sensor-assay potency score (higher = more potent)
1,TTCACTGTCCTTCTCCTCCCGG,-0.623
2,TTTAATGTTATAAATAATCTGG,-0.423
3,TCAACTTCTCTAGTTCACCTTG,0.0522
4,TTGAAGATAAAACTTGCCCGTC,0.116
5,TAATTCTCTTAATTCTTCCTGA,0.412
6,ATACTCTTTCTGCACATCCTTT,-0.952
7,TATTCTTGTACTTCTGCTGTTT,-0.0967
8,TTTGTTTACTTGTTCTAGCTAG,0.257

# Target: SMAD4
# Test: as above
# Conditions: shRNA
row,Sequence,sensor-assay potency score (higher = more potent)
1,TTAGGTAGAGTGACGCTGCTTT,0.626
2,TAACTCTGTACAAAGACCGCGT,0.679
3,TTACTTGTTGGTGTATTCGTAA,-0.078
4,TTACAATACATTATTAACTTAC,-0.987
5,TTAGCAACCAACCTTGTGCCTA,-0.621
6,TTTGAATTGAATGTCCTTCAGT,-0.388
7,TAGAATGATATACATATCGATG,-1.35
8,TACATTCCAACTGCACACCTTT,-0.752
9,TTGTATTTTGTAGTCCACCATC,-1.39
10,TTCCAGGTGATACAACTCGTTC,-1.63
11,TTCTTAGCAACCAACCTTGTGC,-0.338
12,TTAACTTTGAGAACTTCTCTGC,0.783

# Target: SMC2
# Test: as above
# Conditions: shRNA
row,Sequence,sensor-assay potency score (higher = more potent)
1,TTGAGTTCTTGAAACTTGGTTA,0.137
2,TCTACCACCAATAACCACCTGC,0.664
3,TTCTGGTTTATATTCAACCAAG,-1.67
4,TACTTTGGTATCTTCAGCCAGC,-0.418
5,TTCTAGAGCTTCTTGATCCTTC,0.175
6,TTGCATTGTTGAACATACCTTC,0.529
7,TTTGATTCTCAGTTCATCCTGA,0.766
8,TTCATTTACAGCTTCAAGCTGT,0.444
9,TTCTATTCCAGTTCTTCTCTGG,0.3
10,TTTTTGTATTCATACATCCTGG,-0.581
11,TAATTCTTCTTGTTGCTTGTGA,0.551
12,TTGTTTATTCTTTAATTCCTGT,-0.411

# Target: SMC5
# Test: as above
# Conditions: shRNA
row,Sequence,sensor-assay potency score (higher = more potent)
1,TTTATTGTCACGAACCTCTTTG,-0.041
2,TTATCTTTCATATTGATCGTGA,0.464
3,TTCTATAACATCTTGCTTCTGT,0.581
4,TTCTCTTTTTGTATATTCCTGA,-0.0732
5,TTGATTTCATCAACTACTCTGA,0.124
6,TTGATCTAGTTCAACTTTCTTT,-0.0143
7,TTCTGCAATAATCTCTGTCTAT,-1.01
8,TTCATTGTCTTTGTGCTCCAGA,0.694
